VACV Venus inh = inhibitors of vaccinia virus (Venus reporter) | 330,000 tested, 0.46% active | AID 720580 | Potency, µM (highest dose often 36.5 µM), for the others: top-dose activity change, negative = inhibition, most hits filed as inhibitors | Vaccinia virus Venus reporter expression, fluorescence; calls by dose curve; tested in A549 cells; also: % is scaled to controls: 0 for no effect and ±100 for the full control effect; nearly all actives have a fitted effect of over 30% in size
Pf growth 96h = P. falciparum growth inhibition at 96 hours. AID 504834. Potency, µM (top dose mostly 28.7 µM), without a hit: at the highest dose activity change, negative = inhibition, actives largely listed as inhibitors. 320,000 tested, 6.9% active. P. falciparum luciferase reporter growth, 96 h; also: % is scaled to controls: 0 for no effect and ±100 for the full control effect
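Infected RBCs, 2% Hct / 0.05% parasitemia final; luciferase-reporter P. falciparum; cpd 96 h, 37 C, 5% CO2; luciferase detection reagent; luminescence.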
NS1 function inh = blocks influenza NS1 protein function. 270,000 tested, 0.4% active. Potency, µM (titrated, usually from 46.1 µM), inactives show at the highest dose activity, positive = more growth; calls by dose curve; also: actives are rising curves; nearly all actives have a fitted effect of over 50% in size
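Compounds were scored for reversing the slow growth caused by influenza A NS1 in S. cerevisiae, measured by optical density at 600 nm. Assay medium contained 2% galactose at pH 6.0; NS1-free yeast of the same strain were the positive control.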
Pf growth 48h = P. falciparum growth inhibition at 48 hours (one generation). P. falciparum luciferase growth in erythrocytes, 48 h. Potency, µM (doses to about 28.7 µM), for the others: at the top dose activity change, negative = inhibition, actives largely listed as inhibitors. 310,000 tested, 5.9% active. AID 504832; also: % is scaled to controls: 0 for no effect and ±100 for the full control effect
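Compounds are pin-transferred into medium, infected erythrocytes (2% hematocrit, 0.1% parasitemia final) are added, and plates sit one parasite generation at 37 C in 5% CO2. Detection reagent is then added and luminescence measured.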
Vaccinia mCherry = inhibitors of vaccinia virus infection (mCherry reporter signal); Vaccinia virus mCherry reporter infection, fluorescence; Potency, µM (doses to about 36.5 µM), for inactives: at the top dose activity change, negative = inhibition, usual class: inhibitors; 310,000 tested, 0.63% active; calls by dose curve; tested in A549 cells; also: % is scaled to controls: 0 for no effect and ±100 for the full control effect; nearly all actives have a fitted effect of over 35% in size
HCV inh = inhibitors of hepatitis C virus infection | Huh7.5.1 HCVcc-Cre infection, luciferase reporter, 44 h | Potency, µM (top dose mostly 41.8 µM), inactives show at the highest dose activity change, negative = inhibition, most hits filed as inhibitors | 340,000 tested, 3.4% active | AID 651820; also: % is scaled to controls: 0 for no effect and ±100 for the full control effect
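Infectious HCVcc-Cre (~0.5 moi) was added to cells just after compound, with cells seeded 4 h earlier at 1,000 per well. Luciferase activity after 44 h culture reported infection; substrate was incubated 15 min at room temperature before reading.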
Starred values were filed as active, the others as inactive; i = inactive; ? = inconclusive; nt = no result given; [ ] = remark or other dose. Hits are enriched below; roughly 11% of the tested compounds scored in any of these assays. Unless noted, calls follow the shape of the dose curve; as a rule, active = well fitted inhibition curve with a large enough effect; inconclusive = small, poorly fitted or top-dose-only effect, or another doubt; inactive = no such curve, though single readings can be large or run the other way. Potency is read from the fitted curve at half-maximal effect.

SMILES | VACV Venus inh | Pf growth 96h | NS1 function inh | Pf growth 48h | Vaccinia mCherry | HCV inh
O=C(NC1CCCC1)C(c1ccccn1)N(C(=O)c1csnn1)c1ccccc1Br (stereo not drawn) | -17% | 2.1µM* | nt | 6% | i | 0%
O=C(CCCc1nc2ccccc2s1)NNC(=O)CCN1CCN(Cc2ccccc2)CC1 | ? | 4% | nt | -8% | ? | 1%
Cc1ccc(C(=O)Nc2cccc(S(=O)(=O)N(C)c3ccccc3)c2)o1 | -20% | 13µM* | nt | 8.3µM* | 5% | ?
COc1ccc2c(c1OC)C(=O)N1C2SC(C)(C)[C@H]1C(=O)NC(C)C (stereo partly drawn) | nt | 6% | -1% | 16%[0.00184 µM] | nt | 12%
COC(=O)c1ccccc1NC(=O)c1nc(S(=O)(=O)Cc2ccccc2)ncc1Cl | nt | ? | 4% | 18% | nt | 0%
COC(=O)c1ccc(/C=N/OCC(=O)NCCc2ccc(OC)c(OC)c2)cc1 | -5% | ? | nt | 8% | -8% | 4%
Cc1ccc(-c2cc(C(=O)Nc3cnn(C45CC6CC(CC(C6)C4)C5)c3)no2)cc1 | nt | -7% | 4% | ? | nt | -26%
COc1ccc(S(=O)(=O)N(C)CC(=O)NCc2ccccc2)cc1OC | -15% | 43% | -1% | -8% | -2% | 5%
Cc1ccc2nc(C)c3c(c2c1)OC(C(C)(Cl)Br)C3 (stereo not drawn) | -4% | ? | -44% | 13µM* | 17% | 7.1µM*
COc1ccc(C(=O)Nc2c(N)nc(SCC(=O)NCC3CCCO3)[nH]c2=O)cc1OC (stereo not drawn) | -16% | 8% | 2% | -13% | i | -5%
Brc1ccccc1-n1nnc(-c2cccnc2)n1 | -9% | 4% | -9% | 39% | -19% | -9%
O=C(O)c1cccc(N2C(=O)CCC2=O)c1 | nt | 49% | 3% | 25% | nt | nt
Cc1ccc(NS(=O)(=O)c2ccc3c(c2)NC(=O)CCS3)cc1C | 0.89µM* | ? | -2% | 13µM* | ? | -9%
O=C(CCCc1ccccc1)NCc1ccccc1Cl | -10% | -7% | -18% | -26% | i | -6%
COCCOc1ccc(C(F)(F)F)cc1NC(=O)COC(=O)c1cc([N+](=O)[O-])ccc1N1CCOCC1 | -26% | 9.3µM* | -2% | ? | -15% | ?
Cc1ccc(C(=O)N2CCN=C2SCc2ccc([N+](=O)[O-])cc2)cc1C | -6% | 0% | nt | ? | i | 20%
O=c1[nH]c2cc3c(cc2cc1C(c1nnnn1Cc1ccccc1)N1CCCCCC1)OCCO3 (stereo not drawn) | nt | ? | 4% | nt | nt | -5%
CC(=O)N/N=C/c1c(C)[nH]n(-c2ccccc2)c1=O | 8% | 44% | nt | ? | i | 6%
COc1ccc(Cl)cc1NC(=O)CN(C)CC(=O)NC(C)c1ccccc1 (stereo not drawn) | nt | -16% | -37% | 10µM* | nt | ?
CCN(C(=O)CSc1nnc(CNc2cccc(OC)c2)n1C1CCCCC1)C1CCS(=O)(=O)C1 (stereo not drawn) | -10% | 4.1µM* | ? | ? | i | ?
COc1ccc(C)cc1NC(=O)CN(c1ccccc1)S(C)(=O)=O | nt | ? | -3% | 2% | nt | -10%
Fc1ccccc1Cn1c2[n+](c3ccc(C(F)(F)F)cc31)CCCCC2 | -17% | 2.3µM* | nt | ? | i | -15%
CC1(C)SC2c3ccccc3C(=O)N2[C@@H]1C(=O)NCCCN1CCOCC1 (stereo partly drawn) | 0% | 30% | 2% | -6% | -1% | 8%
COc1cc(C(=O)Nc2ccc(S(=O)(=O)NC(C)(C)C)cc2)cc(OC)c1OC | nt | -55% | 5% | nt | nt | 13µM*
CC(=O)c1ccc(NS(=O)(=O)c2ccc(N/C=C/C(=O)c3ccc(F)cc3)cc2)cc1 | nt | ? | -41% | ? | nt | 0%
SMILES | VACV Venus inh | Pf growth 96h | NS1 function inh | Pf growth 48h | Vaccinia mCherry | HCV inh
c1ccc(C[C@H]2CNCCN2CCc2cccc3ccccc23)cc1 | -19% | ? | nt | ? | -5% | ?
CCN1CCN(C(=O)c2cc(COc3ccc4ncccc4c3)on2)CC1 | -18% | 3% | -2% | -4% | i | 11µM*
CCOC(=O)CSc1nc(NCc2ccco2)c2ccccc2n1 | -4% | 5% | -6% | -2% | i | -78%
O=C(C1CCN(S(=O)(=O)c2ccc(F)cc2)CC1)N1CCOCC1 | -3% | 7.4µM* | ? | 11% | -11% | 20%
CC(=O)c1cccc(NC(=O)C2CC(=O)N(c3ccc4c(c3)OCCO4)C2)c1 (stereo not drawn) | -11% | -26% | nt | -7% | i | ?
N/C(=N\OC(=O)C12CC3CC(CC(C3)C1)C2)c1ccncc1 | -15% | ? | -3% | 10µM* | -16% | 29%
COc1cc2c(cc1OC)C(COc1ccc([N+](=O)[O-])cc1)N(C(C)=O)CC2 (stereo not drawn) | nt | -8% | 0% | ? | nt | 10µM*
CCNC(=O)/C(C#N)=C/c1c(N2CCN(C)CC2)nc2c(C)cccn2c1=O | -2% | 1% | 2% | 11% | -13% | -1%
Cc1[nH]n(-c2cccc(Cl)c2)c(=O)c1-c1ccccc1 | -28% | 5.9µM* | -81% | nt | -14% | 24%
CC(NC(=O)Nc1cccc(Cl)c1)C(c1cccs1)N1CCCC1 (stereo not drawn) | -21% | 9.3µM* | 35% | ? | -5% | 3%
COc1cc(CNCCN2CCOCC2)ccc1OCc1ccccc1Cl | -15% | 12µM* | -4% | ? | -12%[1.46 µM] | ?
NC(=S)NNC(=S)Nc1ccccc1 | -13% | 21% | -4% | 14% | -11% | 0%
Cc1cc(NC(=O)c2ccco2)ncc1NC(=O)Cc1ccccc1 | -3% | 8.3µM* | -13% | 79% | -5% | 6%
CC1COc2c(N3CCN(C)CC3)c(F)cc3c(=O)c(C(=O)O)cn1c23 (stereo not drawn) | -8% | nt | 3% | nt | -17% | 9%
O=C1c2ccc3c4c(ccc(c24)C(=O)N1CCCCO)C(=O)N(CCCCO)C3=O | nt | -4% | nt | 0.74µM* | nt | 7.1µM*
N#Cc1ccsc1NC(=O)CN1CCN(S(=O)(=O)c2ccc3ccccc3c2)CC1 | -28% | 0% | 19% | ? | ? | -12%
Cc1ccccc1OCCn1cc(C(=O)C(=O)N2CCOCC2)c2ccccc21 | -8% | -1% | -2% | ? | -8% | 1%
O=C1OC2(CCCCC2)CC2=C1C1O[C@](CCCCN3C(=O)c4ccccc4C3=O)(Cc3ccccc31)O2 | nt | ? | -1% | 1.5µM* | nt | nt
CCOc1ccc2cc(C#N)c(SCC(=O)N3CCC(C)CC3)nc2c1 | nt | 29% | -12% | 9.3µM* | nt | ?

Assay outcomes deposited in PubChem by National Center for Advancing Translational Sciences (NCATS).
